Consider eleven compounds from PMC11062922 (Nature Chemical Biology, 2023).

Test [1] has as its system AAK1. On the set-up: species or system human, MV4-11 + K-562 + COLO205 + SK-N-BE2 + OVCAR-8. The note with it: read-out: apparent Kd, n = 1.
Test [2] concerns CLK1. On the set-up: species or system human, MV4-11 + K-562 + COLO205 + SK-N-BE2 + OVCAR-8. The note with it: read-out: apparent Kd, n = 1.
Test [3] has as its system CLK4. Also on record: species or system human, MV4-11 + K-562 + COLO205 + SK-N-BE2 + OVCAR-8. The note with it: read-out: apparent Kd, n = 1.
In test [4] the test system is GSK3A. On the set-up: species or system human, MV4-11 + K-562 + COLO205 + SK-N-BE2 + OVCAR-8. The note with it: read-out: apparent Kd, n = 1.
The test system of test [5] is GSK3B. On the set-up: species or system human, MV4-11 + K-562 + COLO205 + SK-N-BE2 + OVCAR-8. The following applies: read-out: apparent Kd, n = 1.
Test [6] deals with MELK. On the set-up: species or system human, MV4-11 + K-562 + COLO205 + SK-N-BE2 + OVCAR-8. The note with it: read-out: apparent Kd; compound concentrations:100 nM and 1000 nM (sheet 'Samples'); n = 1.
Test [7] deals with PKN1. Also on record: species or system human, MV4-11 + K-562 + COLO205 + SK-N-BE2 + OVCAR-8. The following applies: read-out: apparent Kd; compound concentrations:100 nM and 1000 nM (sheet 'Samples'); n = 1.
Test [8] concerns PKN3. On the set-up: species or system human, MV4-11 + K-562 + COLO205 + SK-N-BE2 + OVCAR-8. The following applies: read-out: apparent Kd; compound concentrations:100 nM and 1000 nM (sheet 'Samples'); n = 1.
Test [9] concerns the target Q6ZSR9 (human, UniProt Q6ZSR9). Also on record: species or system MV4-11 + K-562 + COLO205 + SK-N-BE2 + OVCAR-8. The note with it: read-out: apparent Kd, n = 1.
In test [10] the test system is GAK. On the set-up: species or system human, MV4-11 + K-562 + COLO205 + SK-N-BE2 + OVCAR-8. The following applies: read-out: apparent Kd; compound concentrations: 100 nM and 1000 nM (sheet 'Samples'), CATDS: 4.3278259075416499E-2; n = 1.
Test [11] relates to PRKAG1. Also on record: species or system human, MV4-11 + K-562 + COLO205 + SK-N-BE2 + OVCAR-8. The following applies: read-out: apparent Kd; compound concentrations: 100 nM and 1000 nM (sheet 'Samples'), CATDS: 4.3402383935848998E-2; n = 1.
Test [12] relates to BMP2K. Also on record: species or system human, MV4-11 + K-562 + COLO205 + SK-N-BE2 + OVCAR-8. The following applies: read-out: apparent Kd, n = 1.
Test [13] has as its system CSNK2A1;CSNK2A3. On the set-up: species or system human, MV4-11 + K-562 + COLO205 + SK-N-BE2 + OVCAR-8. The following applies: read-out: apparent Kd, compound concentrations: 100 nM and 1000 nM (sheet 'Samples'), n = 1.
For test [14], the system named is CSNK2A2. On the set-up: species or system human, MV4-11 + K-562 + COLO205 + SK-N-BE2 + OVCAR-8. The following applies: read-out: apparent Kd, compound concentrations: 100 nM and 1000 nM (sheet 'Samples'), n = 1.
Test [15] relates to NUAK1. On the set-up: species or system human, MV4-11 + K-562 + COLO205 + SK-N-BE2 + OVCAR-8. The note with it: read-out: apparent Kd, compound concentrations: 100 nM and 1000 nM (sheet 'Samples'), n = 1.
The test system of test [16] is PAK4. Also on record: species or system human, MV4-11 + K-562 + COLO205 + SK-N-BE2 + OVCAR-8. The note with it: read-out: apparent Kd; compound concentrations: 100 nM and 1000 nM (sheet 'Samples'), CATDS: 0.130749402221499; n = 1.
The mark [17] stands for this setting: compound concentrations:100 nM and 1000 nM (sheet 'Samples').

Like-named read-outs stand apart in the source and are kept apart here.

Sequence of Q6ZSR9 (Q6ZSR9 whole entry, looked up): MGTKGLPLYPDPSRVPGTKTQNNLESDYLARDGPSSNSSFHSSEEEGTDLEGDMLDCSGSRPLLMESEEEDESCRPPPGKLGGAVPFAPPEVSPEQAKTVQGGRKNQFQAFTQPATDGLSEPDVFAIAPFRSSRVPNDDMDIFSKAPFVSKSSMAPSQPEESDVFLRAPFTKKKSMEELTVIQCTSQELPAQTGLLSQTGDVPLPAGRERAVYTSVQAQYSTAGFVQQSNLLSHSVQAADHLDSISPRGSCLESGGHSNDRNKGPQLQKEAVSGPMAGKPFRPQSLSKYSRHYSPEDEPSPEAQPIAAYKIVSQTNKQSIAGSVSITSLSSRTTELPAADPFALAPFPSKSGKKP

As for `CCn1c(-c2nonc2N)nc2cncc(Br)c21` [SB-738004], the potency estimated from few doses in test [1] (setting [17]) is 0.517 µM; in [2] (setting [17]) it was 1.42 µM; in test [3] (setting [17]), 0.505 µM; in test [4] (setting [17]), 0.445 µM; in [5] (setting [17]) it was 0.724 µM; in test [6] it was 1.66 µM. Further, the potency estimated from few doses is 0.553 µM in [7], 1.32 µM in test [8] and 0.369 µM in [9] (setting [17]).

In the case of `Cn1cc(C2=C(c3ccc(OC[C@@H](O)CO)cc3)C(=O)NC2=O)c2ccccc21` [RO3208546-000], the potency estimated from few doses in [1] (compound concentrations: 100 nM and 1000 nM (sheet 'Samples'), CATDS: 3.6946772477140302E-2) is 1.32 µM; in test [2] (compound concentrations: 100 nM and 1000 nM (sheet 'Samples'), CATDS: 3.5256752059163503E-2), 1.51 µM; in test [10] it was 0.885 µM; in test [4] (compound concentrations: 100 nM and 1000 nM (sheet 'Samples'), CATDS: 5.7986352312034098E-2) it was 0.489 µM; in test [5] (compound concentrations: 100 nM and 1000 nM (sheet 'Samples'), CATDS: 4.5953894166210499E-2), 0.774 µM; in test [11] it was 0.879 µM. Further, the potency estimated from few doses in test [9] (compound concentrations: 100 nM and 1000 nM (sheet 'Samples'), CATDS: 3.3781584093652402E-2) is 1.72 µM.

Regarding `Cl.Cl.NCC(NCc1ccc(-c2ccnc3[nH]ccc23)s1)c1ccccc1.NCC(NCc1ccc(-c2ccnc3[nH]ccc23)s1)c1ccccc1` (stereo not drawn) [GSK1321565A], the potency estimated from few doses in test [1] (setting [17]) was 0.82 µM; in [12] (setting [17]), 0.982 µM; in [9] (setting [17]) it was 0.942 µM.

Regarding `Cl.Nc1nc(-c2ccc3c(c2)C(=Cc2cc(Br)c(O)c(Br)c2)C(=O)N3)cs1` [GW407323A], the potency estimated from few doses is 0.169 µM in [1] (compound concentrations: 100 nM and 1000 nM (sheet 'Samples'), CATDS: 6.1735676660854701E-2); 0.0736 µM in test [12] (compound concentrations: 100 nM and 1000 nM (sheet 'Samples'), CATDS: 9.5342393431140995E-2); 0.333 µM in [2] (compound concentrations: 100 nM and 1000 nM (sheet 'Samples'), CATDS: 4.62979117088285E-2); 0.087 µM in [3] (compound concentrations: 100 nM and 1000 nM (sheet 'Samples'), CATDS: 8.6707828980110799E-2); 0.199 µM in test [13] (CATDS: 5.7367661207528599E-2); 0.349 µM in test [14] (CATDS: 4.5506088174881797E-2). Besides, in [9] (compound concentrations: 100 nM and 1000 nM (sheet 'Samples'), CATDS: 5.6700337610390401E-2), the potency estimated from few doses was 0.204 µM.

Consider `NS(=O)(=O)c1ccc(N/N=C2\C(=O)Nc3ccc(-c4cnco4)cc32)cc1` [GW276655_KCGS], for which the potency estimated from few doses in test [1] (setting [17]) is 1.18 µM; in test [12] (setting [17]), 0.518 µM; in [9] (setting [17]), 0.782 µM.

As to `O=C1N=C(NCCc2cccs2)S/C1=C\c1ccc2ncccc2c1` [RO4508348-000], the potency estimated from few doses is 1.29 µM in test [1] (compound concentrations: 100 nM and 1000 nM (sheet 'Samples'), CATDS: 0.107531235495484); 1.45 µM in [2] (compound concentrations: 100 nM and 1000 nM (sheet 'Samples'), CATDS: 0.103004978566102); 1.41 µM in test [13] (CATDS: 0.103993193967583); 1.25 µM in [14] (CATDS: 0.109129966582831); 0.947 µM in test [9] (compound concentrations: 100 nM and 1000 nM (sheet 'Samples'), CATDS: 0.123024935972758).

Take `CC(C)N1CC(=O)N(C)c2cnc(Nc3cccc(S(=O)(=O)CCN4CCOCC4)c3)nc21` [BI00009348]: the potency estimated from few doses was 0.662 µM in test [1] (compound concentrations: 100 nM and 1000 nM (sheet 'Samples'), CATDS: 7.4673370536537498E-2); 0.736 µM in [12] (compound concentrations: 100 nM and 1000 nM (sheet 'Samples'), CATDS: 7.1051362969771797E-2); 0.783 µM in [5] (compound concentrations: 100 nM and 1000 nM (sheet 'Samples'), CATDS: 6.9045357407431895E-2); 1.14 µM in [15] (CATDS: 5.8980010573034099E-2); 1.02 µM in [9] (compound concentrations: 100 nM and 1000 nM (sheet 'Samples'), CATDS: 6.16877896582032E-2).

Consider `COc1cccc(C2=C(c3c(C)n(C)c4ccccc34)C(=O)NC2=O)c1` [RO3300167-000], for which the potency estimated from few doses in [1] (compound concentrations: 100 nM and 1000 nM (sheet 'Samples'), CATDS: 7.9667560611670199E-2) was 1.52 µM; in test [16], 0.582 µM; in [9] (compound concentrations: 100 nM and 1000 nM (sheet 'Samples'), CATDS: 7.9945675311768105E-2) it was 1.51 µM.

`CCn1c(-c2nonc2N)nc2cncc(C(=O)N3CC[C@H](N)C3)c21.Cl` [SB-772077-B]: the potency estimated from few doses in test [1] (setting [17]) was 1.7 µM; in test [4] (setting [17]), 1.1 µM; in test [7], 0.484 µM; in [8], 1.71 µM; in test [9] (setting [17]), 1.88 µM.

In the case of `Nc1nccc(-c2ccc3c(N)n[nH]c3c2)n1` [GSK1034945A], the potency estimated from few doses was 0.194 µM in test [1] (setting [17]); 0.194 µM in [12] (setting [17]); 0.0354 µM in test [2] (setting [17]); 0.025 µM in test [3] (setting [17]); 0.828 µM in test [6]; 0.225 µM in test [9] (setting [17]).

As to `NS(=O)(=O)c1ccc(N/C=C2\C(=O)Nc3ccc4ncsc4c32)cc1` [GW297361X], the potency estimated from few doses was 0.785 µM in test [1] (compound concentrations: 100 nM and 1000 nM (sheet 'Samples'), CATDS: 4.1332868698359997E-2); 0.615 µM in test [12] (compound concentrations: 100 nM and 1000 nM (sheet 'Samples'), CATDS: 4.6280622165998701E-2); 1.05 µM in test [3] (compound concentrations: 100 nM and 1000 nM (sheet 'Samples'), CATDS: 3.6697746350308501E-2); 1.83 µM in test [13] (CATDS: 3.0344109186555501E-2); 1.07 µM in [14] (CATDS: 3.6316988085140701E-2); 0.0336 µM in test [15] (CATDS: 0.30685592880619). Besides, the potency estimated from few doses in [9] (compound concentrations: 100 nM and 1000 nM (sheet 'Samples'), CATDS: 3.8953206873676101E-2) is 0.902 µM.
